Screens from PubChem BioAssay.
GLA inh pH 4.5 – blocks human alpha-galactosidase A at pH 4.5 | P06280 | purified enzyme, 4-MU-alpha-Gal fluorescence, pH 4.5 | activity change, negative = inhibition, % at 105 µM | 230,000 tested, under 10 active | AID 1467
GAA inhib – inhibitors of human lysosomal alpha-glucosidase | Potency, µM (doses to about 76.9 µM), usual class: inhibitors | 200,000 tested, 0.005% active | P10253 | AID 1466 | purified human GAA, 4-MU-alpha-glucoside fluorescence
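AC50 values come from Hill fits of compound titrations (up to 77 uM) against 4 nM human enzyme. Substrate 4-methylumbelliferyl-alpha-D-pyranoside at 400 uM, pH 5.0 citrate buffer, 20 min room temperature; fluorescence Ex 365/Em 440 after alkaline stop.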
GAA glycogen – GAA glycogen-cleavage inhibition or activation | P10253 | recombinant GAA, glycogen substrate, Amplex Red glucose oxidase fluorescence | Potency, µM (titrated, usually from 76.4 µM), usual class: inhibitors | 300,000 tested, 0.38% active;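 further: the screen sought inhibitors and activators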
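Recombinant human alpha-glucosidase (4 nM final) hydrolysed bovine liver glycogen (30 ug) for 40 min at 37 C in pH 5.0 citrate/phosphate with 0.01% Tween-20. Released glucose detected by glucose oxidase/Amplex Red, Ex 573/Em 610 nm. Compounds up to 77 uM; AC50 from Hill fits.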
aGlu spleen mod – inhibits or activates alpha-glucosidase in human spleen homogenate; human spleen homogenate, 4-MU-alpha-glucoside fluorescence; Potency, µM (series often up to 79.9 µM), hits mostly inhibitors; 240,000 tested, 0.006% active; AID 2112
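Human spleen homogenate (1 ug) with 4-methylumbelliferyl-alpha-D-glucopyranoside (1 mM final) in 50 mM citrate/phosphate pH 5.0, 0.01% Tween-20; 40 min at 37 C. Stopped at pH 10; 4-MU fluorescence Ex 365/Em 440 nm; AC50 by Hill fit.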
N370S GC mod – N370S glucocerebrosidase modulation, Gaucher chaperone candidate; Potency, µM (doses to about 59.4 µM), hits mostly inhibitors; 330,000 tested, 0.092% active; N370S GC spleen homogenate, 4MU-glucoside fluorescence; P04062; AID 2101
aGal spleen mod – inhibits or activates alpha-galactosidase in human spleen homogenate; P06280; human spleen homogenate, 4MU-alpha-Gal fluorescence, 40 min; Potency, µM (titrated, usually from 80 µM), hits mostly inhibitors; 240,000 tested, 0.008% active; AID 2107
Target sequence (P06280 32-429 limits assumed): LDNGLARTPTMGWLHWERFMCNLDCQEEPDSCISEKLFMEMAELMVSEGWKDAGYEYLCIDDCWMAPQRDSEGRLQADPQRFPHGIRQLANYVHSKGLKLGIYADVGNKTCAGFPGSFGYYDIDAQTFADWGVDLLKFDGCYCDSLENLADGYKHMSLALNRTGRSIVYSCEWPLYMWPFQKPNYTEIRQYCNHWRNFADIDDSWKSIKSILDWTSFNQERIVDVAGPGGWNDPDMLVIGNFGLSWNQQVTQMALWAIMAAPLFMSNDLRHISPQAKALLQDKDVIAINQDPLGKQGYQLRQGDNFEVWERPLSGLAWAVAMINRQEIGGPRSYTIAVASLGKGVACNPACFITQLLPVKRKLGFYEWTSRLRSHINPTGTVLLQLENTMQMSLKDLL
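qHTS titration in buffer at pH 5.0. Alpha-galactosidase activity in spleen homogenate was measured via 4-methylumbelliferone release from 1 mM fluorogenic substrate after 40 min at 37C and a pH 10 stop. AC50 came from Hill fits of control-normalized data.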
Hits are given with their value; - = inactive; ? = inconclusive; . = not tested or not shown; ! = not active in a repeat; [ ] = dose if it differs, or a comment. Sampled rows, rich in hits. Any-hit rate of the full collection: about 0.43%. The call rests on the fitted dose curve; in most records, active means well fitted curve in the direction sought with a large enough effect; inconclusive means small, poorly fitted or top-dose-only effect, or another doubt; inactive means no such curve, though single readings can be large; an effect the other way counts as inactive or inconclusive.

SMILES	GLA inh pH 4.5	GAA inhib	GAA glycogen	aGlu spleen mod	N370S GC mod	aGal spleen mod
COc1ccc2c(c1)c(C(=O)N/N=C/c1ccc(O)c(O)c1)c(C)n2C	-	-	31.6µM	-	-	-
N#Cc1c(Cl)cccc1N1CCCC1	-	-	-	-	-	-
O=c1c(-c2ccc(O)cc2)coc2cc(O)cc(O)c12	-	.	-	-	16µM!	-
COc1ccccc1N1CCN(C(=O)c2nc(SC)ncc2Cl)CC1	.	.	-	.	.	.
CCN(C(=O)CN1CCN(c2ccc(O)cc2)CC1)c1c(N)n(Cc2ccccc2)c(=O)[nH]c1=O	-	-	18µM	-	-	-
Cc1ccc(NC(=O)CSc2nnc(C)c(=O)[nH]2)cc1	.	.	-	.	.	.
NC12CCc3c(no[n+]3[O-])C1(O)CC(c1ccccc1)=[N+]2[O-] (centres undefined)	-	-	-	-	-	-
c1ccc(-c2ccc(N3CCCC4(CCNCC4)C3)cc2)cc1	.	.	.	-	16µM	-
CC1=NNC(=O)C1C(c1ccccc1)C1C(=O)NN=C1C (centres undefined)	-	?	13µM	-	-	-
CCCCC(=O)NC(Nc1sc2c(c1C(N)=O)CCCC2)(C(=O)OCC)C(F)(F)F (centres undefined)	-	-	?	-	-	-
NC(N)=N/N=C/c1ccc(OCc2ccccc2Cl)cc1	-	-	-	-	22µM	-
O=C(CCSc1ccccc1)N1CCN(c2ccccc2)CC1	-	-	-	-	-	-
COc1cc(-c2ccc(N=Nc3ccc4c(S(=O)(=O)O)cc(S(=O)(=O)O)c(N)c4c3O)c(OC)c2)ccc1N=Nc1ccc2c(S(=O)(=O)O)cc(S(=O)(=O)O)c(N)c2c1O	-	.	.	-	-	-
C=CCc1c(C)nc(-c2ccccc2)nc1N/N=C(\C)c1ccc(N)cc1	-	-	?	-	13µM	-
CC1Cc2c(COc3ccccc3)nc3c(c2CO1)CN(CCOc1ccccc1)CC3 (centres undefined)	.	.	.	-[17.4 µM]	-[12.8 µM]	-[17.5 µM]
N#CC(C#N)=C(N)/C(C#N)=C/c1ccc2[nH]ccc2c1	.	.	.	-	-	-
CC1Sc2ccc(S(=O)(=O)CCC(=O)Nc3ccc(C(C)C)cc3)cc2NC1=O (centres undefined)	.	.	.	.	6.31µM	.
CCc1ccc(O)c(N=Cc2ccccc2O)c1	-	-	11µM	-	-	-
CCOC(=O)c1[nH]c2ccccc2c1NC(=S)Nc1ccccc1C	-	-	14µM	-	-	-
Cc1ccccc1-c1ccc2ncnc(NCCN3CCOCC3)c2c1	.	.	.	-	-	-
O=C1/C(=C/c2ccc(O)c(O)c2)Oc2ccccc21	.	.	.	-	-	-
COc1cccc(NC(=O)Nc2cccc(C(=O)O)c2)c1	-	-	-	-	-	-
CC(=O)c1c(O)cccc1O	.	.	.	-	-	-
CCOC(=O)CNc1c(-c2ccc(O)cc2)nc2ccc(Cl)cn12	-	-	22.4µM	-	?	-
Nc1[nH]ncc1C(=O)Nc1cccc(C(F)(F)F)c1	-	?	11.1µM	-	-	-
SMILES	GLA inh pH 4.5	GAA inhib	GAA glycogen	aGlu spleen mod	N370S GC mod	aGal spleen mod
c1ccc(CN2CCC(Nc3nc(-c4cccs4)nc4ccccc34)CC2)cc1	-	-	-	-	10µM	-
Clc1cccc(Cl)c1/C=N\Nc1nccs1	-	-	28µM	-	-	-
CC(=O)C(Sc1nc(N(C)C)nc(N(C)C)n1)C(=O)Nc1ccccc1 (centres undefined)	-	-	20µM	-	-	-
Cc1c(O)ccc(/C=N/Nc2nc(-c3cccnc3)nc3ccccc23)c1O	-	-	35µM	-	?	-
CC(=O)c1ccc(NC(=O)c2ccc3c(c2)N(Cc2cccc(Cl)c2)C(=O)c2ccccc2S3(=O)=O)cc1	.	.	-	.	.	.
COc1ccc(C(=O)C2CCCN(C3Cc4ccccc4C3)C2)cc1OC (centres undefined)	-	?	16µM	-	-	-
CCOc1ccccc1N1C(=O)CC(N(O)c2ccccc2)C1=O (centres undefined)	-	-	-	-	-	-
CCOc1ccc(Nc2nc(Cc3nnc(SCC(=O)NCC4CCCO4)n3C)cs2)cc1 (centres undefined)	-	-	11µM	-	-	-
N#C/C(=C\c1c(Oc2ccc(Br)cc2)nc2ccccn2c1=O)c1nc2ccccc2s1	.	.	-	.	.	.
Cc1ccc2c(=O)cc(C(=O)Nc3ccc(S(=O)(=O)N4CCCCCC4)cc3)oc2c1C	.	.	-	.	.	.
COc1cc(Cl)ccc1NC(=S)N(CCCN1CCOCC1)Cc1cn(C)c2ccccc12	-	-	-	-	7.08µM	-
CCOc1ccc(C(C)=O)cc1COc1ccc(-c2nnco2)cc1	.	.	.	.	11.2µM	.
Cc1ccc(S(=O)(=O)N(C)CCCC(=O)Nc2ccc(F)cc2)cc1	-	-	-	-	-	-
COc1ccc(CNc2ccnc(-c3ccc(N(C)C)cc3)n2)c(OC)c1	.	.	.	-	-	-
CCOC(=O)Cc1csc(Nc2c(C)n(C)n(-c3ccccc3)c2=O)n1	-	-	10µM	-	-	-
Cc1ccc(Nc2c(-c3ccc(N(C)C)cc3)nc3ncccn23)cc1	-	-[15.4 µM]	-	-	-	-
O=C1NN(c2ccc(Br)cc2)C(=O)/C1=C\c1ccc(O)cc1O	.	.	8.9µM	.	?	.
O=c1cc(-c2ccc(O)cc2)oc2cc(OC3OC(CO)C(O)C(O)C3O)c(C3OC(CO)C(O)C(O)C3O)c(O)c12 (centres undefined)	.	.	.	-	-	-
COc1cccc(-c2nc(NCc3ccccc3)c3ccccc3n2)c1O	.	.	-	.	-	.
CCOC(=O)C1CCN(c2nc3ccccc3nc2C(C#N)C(=O)NCCc2ccccc2)CC1 (centres undefined)	.	-[15.4 µM]	14µM	-	-	-
Cc1[nH]c(/C=C2/C(=O)Nc3ccc(S(=O)(=O)Cc4c(Cl)cccc4Cl)cc32)c(C)c1C(=O)N1CCCC1CN1CCCC1 (centres undefined)	.	.	.	-	-	-
Cc1cc(C(F)(F)F)nn1CC(=O)NNC(=S)Nc1ccc(F)cc1	-	-	40µM	-	.	-
Cn1c(=O)c(=O)n(C)c2cc(S(=O)(=O)Nc3ccc(Cl)c(C(F)(F)F)c3)ccc21	.	.	-	.	.	.
CCOC(=O)N/N=C1/C[C@@H](O)[C@@H](O)[C@@H]2[C@@H]3C(=O)N([C@@H](C)c4ccccc4)C(=O)[C@H]3CC[C@@H]12	.	.	.	-[17.4 µM]	-[12.8 µM]	-[17.5 µM]
Cc1cc(NC(=O)CN2CCN(c3ccccc3O)CC2)no1	-	-	13µM	-	-	-
COc1cc(/C=N/N=C(N)N)ccc1OCc1ccc(Cl)cc1	-	-	-	-	7.9µM	-
